Reference: the supplement of paper PMC12494721
Where a name gives a salt, the structure may show the parent alone.

How the values were obtained:
Details in all cases: incubation time: 27 h, anaerobic, 37 °C;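 for the amine columns active = adjusted P below 0.05 in both replicates with a change the same way and a mean fold change under 0.8 or over 1.25; inactive = the rest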
[1] = test system: Clostridium sporogenes DSM 1664; experiment: growth (OD595) fold change vs plate DMSO controls (fold change (ratio)); higher = more growth
Method in brief: (§1)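 The 96-well mGAM cultures had been kept anaerobic for 27 h at 37 °C before being shaken and read at 595 nm. Blank subtraction, compound background correction with 20 µM compound solutions in water, and a calibration factor of 5 turned the readings into OD. Growth is given as the fold change versus the median of plate DMSO controls. Fold changes above 1.5 were set to NA, and the values are means of 2 biological replicates.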

Escherichia coli IAI1 [2] = experiment: as above
Method in brief: as §1

[3] = test system: Klebsiella aerogenes DSM 30053; experiment: as above
Method in brief: as §1

[4] = test system: Ruminococcus gnavus DSM 108212; experiment: as above
Method in brief: as §1

[5] = test system: Klebsiella aerogenes DSM 30053; experiment: fold change of Histamine concentration vs plate DMSO controls (fold change (ratio)); higher = more amine produced, active = hit call of the paper (significant change in both replicates, either direction)
Method in brief: (§2)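 Anaerobic mGAM cultures of four gut bacterial strains were grown at 37 °C for 27 h in 80 µL wells, starting at OD 0.1 before 1:1 dilution. Compounds were at 20 µM final (sweeteners 50 µM). Whole cultures were extracted with cold acetonitrile/methanol containing 0.1% formic acid and centrifuged. Amines were quantified by LC–triple-quadrupole MS (dynamic MRM) against external calibration curves and drift-corrected within batch. Each value is the fold change versus plate DMSO controls, averaged over 2 biological replicates.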

[6] = test system: Clostridium sporogenes DSM 1664; experiment: fold change of Tryptamine concentration vs plate DMSO controls (fold change (ratio)); higher = more amine produced, active = hit call of the paper (significant change in both replicates, either direction)
Method in brief: as §2

[7] = test system: Ruminococcus gnavus DSM 108212; experiment: as above
Method in brief: as §2

Escherichia coli IAI1 [8] = experiment: fold change of Putrescine concentration vs plate DMSO controls (fold change (ratio)); higher = more amine produced, active = hit call of the paper (significant change in both replicates, either direction)
Method in brief: as §2

[9] = test system: Klebsiella aerogenes DSM 30053; experiment: as above
Method in brief: as §2

Escherichia coli IAI1 [10] = experiment: fold change of Cadaverine concentration vs plate DMSO controls (fold change (ratio)); higher = more amine produced, active = hit call of the paper (significant change in both replicates, either direction)
Method in brief: as §2

[11] = test system: Klebsiella aerogenes DSM 30053; experiment: as above
Method in brief: as §2

[12] = test system: Ruminococcus gnavus DSM 108212; experiment: fold change of 2-Phenylethylamine concentration vs plate DMSO controls (fold change (ratio)); higher = more amine produced, active = hit call of the paper (significant change in both replicates, either direction)
Method in brief: as §2

| SMILES | growth [1] | growth (Escherichia coli IAI1 [2]) | growth [3] | growth [4] | fold change of Histamine concentration [5] | fold change of Tryptamine concentration [6] | fold change of Tryptamine concentration [7] | fold change of Putrescine concentration (Escherichia coli IAI1 [8]) | fold change of Putrescine concentration [9] | fold change of Cadaverine concentration (Escherichia coli IAI1 [10]) | fold change of Cadaverine concentration [11] | fold change of 2-Phenylethylamine concentration [12] |
| --- | --- | --- | --- | --- | --- | --- | --- | --- | --- | --- | --- | --- |
| OC[C@H]1O[C@H](O[C@]2(CCl)O[C@H](CCl)[C@@H](O)[C@@H]2O)[C@H](O)[C@@H](O)[C@H]1Cl [Sucralose] (50 µM) | 1 | 0.927 | 1.03 | 1.36 | 0.892 (inactive) | 1.28 (active) | 1.11 (inactive) | 0.948 (inactive) | 0.943 (inactive) | 1.09 (inactive) | 1.06 (inactive) | 1.2 (inactive) |
| Cc1cc(NC(=O)C2=C(O)c3ccccc3S(=O)(=O)N2C)no1 [Isoxicam] (20 µM) | 1.11 | 1.05 | 0.997 | 1.02 | 0.996 (inactive) | 1.02 (inactive) | 1.02 (inactive) | 1.03 (inactive) | 1.01 (inactive) | 0.969 (inactive) | 0.994 (inactive) | 0.947 (inactive) |
| Cc1ccc2c(c1)c1c3n2CCNC3CCC1 (centres undefined) [Pirlindole mesylate] (20 µM) | 0.975 | 1.06 | 0.98 | 1 | 0.963 (inactive) | 0.987 (inactive) | 1.05 (inactive) | 1.06 (inactive) | 1 (inactive) | 1.01 (inactive) | 1 (inactive) | 1.08 (inactive) |
| c1ccc2c(c1)-c1cccc3c1c-2cc1ccccc13 [Benzo[b]fluoranthene] (20 µM) | 1.08 | 0.997 | 1.04 | 1 | 0.993 (inactive) | 1.03 (inactive) | 1.02 (inactive) | 1 (inactive) | 1.02 (inactive) | 1.03 (inactive) | 1.01 (inactive) | 1.04 (inactive) |
| Nc1nnc(-c2cccc(Cl)c2Cl)c(N)n1 [Lamotrigine] (20 µM) | 0.937 | 0.978 | 0.986 | 0.963 | 0.977 (inactive) | 1.03 (inactive) | 1.04 (inactive) | 0.946 (inactive) | 1.02 (inactive) | 1.23 (inactive) | 0.989 (inactive) | 1.06 (inactive) |
| CO[C@@]12[C@H](COC(N)=O)C3=C(C(=O)C(C)=C(N)C3=O)N1C[C@@H]1N[C@@H]12 [Mitomycin C] (20 µM) | 0.678 | 0.0414 | 0.824 | 0.291 | 1.15 (inactive) | 0.394 (active) | 0.153 (active) | 0.663 (inactive) | 0.968 (inactive) | 0.306 (active) | 0.995 (inactive) | 0.15 (active) |
| CNCCCC1c2ccccc2C=Cc2ccccc21 [Protriptyline hydrochloride] (20 µM) | 0.921 | 1.01 | 0.958 | 0.968 | 1.02 (inactive) | 1.12 (inactive) | 0.848 (inactive) | 1.17 (inactive) | 1.02 (inactive) | 1.12 (inactive) | 0.998 (inactive) | 0.829 (inactive) |
| COc1ccc(CN2CCN(C(c3ccc(F)cc3)c3ccc(F)cc3)CC2)c(OC)c1OC [Lomerizine dihydrochloride] (20 µM) | 1.02 | 1.08 | 1.04 | 0.769 | 0.983 (inactive) | 1.08 (inactive) | 0.781 (inactive) | 1.09 (inactive) | 1.01 (inactive) | 0.984 (inactive) | 1.01 (inactive) | 0.87 (inactive) |
| O=C1CN2Cc3c(ccc(Cl)c3Cl)N=C2N1 [Anagrelide] (20 µM) | 0.955 | 1.11 | 1.05 | 1.14 | 0.845 (inactive) | 1.03 (inactive) | 1.02 (inactive) | 1.05 (inactive) | 0.986 (inactive) | 1.16 (inactive) | 1.01 (inactive) | 0.962 (inactive) |
| CC1c2cccc(O)c2C(O)=C2C(=O)C3(O)C(O)=C(C(N)=O)C(=O)C(N(C)C)C3C(O)C21 (centres undefined) [Doxycycline hydrochloride] (20 µM) | 0.0027 | 0.0209 | 0.241 | 0.613 | 0.459 (inactive) | 0.0313 (active) | 0.225 (active) | 0.219 (active) | 0.659 (active) | 0.412 (active) | 0.724 (active) | 0.288 (active) |
| C=CC[C@@H]1/C=C(\C)C[C@H](C)C[C@H](OC)[C@H]2O[C@@](O)(C(=O)C(=O)N3CCCC[C@H]3C(=O)O[C@H](/C(C)=C/[C@@H]3CC[C@@H](O)[C@H](OC)C3)[C@H](C)[C@@H](O)CC1=O)[C@H](C)C[C@@H]2OC [Tacrolimus Monohydrate] (20 µM) | 0.867 | 1.04 | 1.02 | 1.02 | 1.02 (inactive) | 1.02 (inactive) | 1.01 (inactive) | 1.05 (inactive) | 1.02 (inactive) | 1.01 (inactive) | 1.01 (inactive) | 1.02 (inactive) |
| C[C@@]12CC[C@@H]3[C@@](CC[C@H]4[C@@]3(C)CCC[C@@]4(C)C(=O)O)(CC1=O)C2 [Iso-Steviol] (50 µM) | 1.08 | 0.954 | 1.03 | 1.09 | 1.02 (inactive) | 0.905 (inactive) | 1 (inactive) | 0.992 (inactive) | 1.02 (inactive) | 0.963 (inactive) | 1.02 (inactive) | 0.996 (inactive) |
